# Where a name gives a salt, the structure may show the parent alone.
# Tested on: Saccharomyces cerevisiae BY4741 SeMeCo community
# Experiment: z-score of prototroph abundance vs DMSO median; higher = larger share of this subpopulation than in DMSO controls
# Conditions: 10 µM; 24 h; SM minimal medium; subpopulation (auxotrophy): Prototroph
# Experimental: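 Fluorescent four-plasmid SeMeCo (self-establishing metabolically cooperating S. cerevisiae BY4741 community; plasmids pH-mRuby2, pL-mWasabi, pU-eCFP, pM-TagRFP657) was grown 24 h in minimal SM medium with each Selleck FDA-approved drug at 10 µM in 384-well plates. Cells were fixed and imaged by high-content confocal microscopy. For each auxotrophic subpopulation (and the prototroph), a z-score gives the deviation from the DMSO vehicle-control population median.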
row,SMILES,z-score of prototroph abundance
1,CCC(=O)NS(=O)(=O)c1ccc(-c2c(-c3ccccc3)noc2C)cc1 [Parecoxib Sodium],-1.76
2,OCCOc1ccc(/C(=C(/CCCl)c2ccccc2)c2ccccc2)cc1 [Ospemifene],0.59
3,CC[C@@H]1/C=C(\C)C[C@H](C)C[C@H](OC)[C@H]2O[C@@](O)(C(=O)C(=O)N3CCCC[C@H]3C(=O)O[C@H](/C(C)=C/[C@@H]3CC[C@H](Cl)[C@H](OC)C3)[C@H](C)[C@@H](O)CC1=O)[C@H](C)C[C@@H]2OC [Pimecrolimus],-1.82
4,C[C@H]1O[C@@H](O[C@H]2[C@@H](O)C[C@H](O[C@H]3[C@@H](O)C[C@H](O[C@H]4CC[C@@]5(C)[C@H](CC[C@@H]6[C@@H]5C[C@@H](O)[C@]5(C)[C@@H](C7=CC(=O)OC7)CC[C@]65O)C4)O[C@@H]3C)O[C@@H]2C)C[C@H](O)[C@@H]1O [Digoxin],0.39
5,COc1cc(NS(=O)(=O)c2ccc(N)cc2)ncn1 [Sulfamonomethoxine],0
6,CC(C(=O)O)c1ccc2c(c1)CC(=O)c1ccccc1S2 (stereo not given) [Zaltoprofen],0.63
7,CN(C)CCc1c[nH]c2ccc(CS(=O)(=O)N3CCCC3)cc12 [Almotriptan Malate],0.66
8,O=C(O)c1cc(=O)c2c(OCC(O)COc3cccc4oc(C(=O)O)cc(=O)c34)cccc2o1 [Disodium Cromoglycate],0.23
9,CN(C)CCN1C(=O)c2cccc3cc(N)cc(c23)C1=O [Amonafide],0.47
10,CCc1nc(N)nc(N)c1-c1ccc(Cl)cc1 [Pyrimethamine],0.23
11,CC(C(=O)O)c1ccc2c(c1)Cc1cccnc1O2 (stereo not given) [Pranoprofen],0.32
12,Clc1ccc(CSC(Cn2ccnc2)c2ccc(Cl)cc2Cl)cc1 (stereo not given) [Sulconazole Nitrate],-9.61
13,Nc1nc(N)c2nc(-c3ccccc3)c(N)nc2n1 [Triamterene],3.28
14,CC1=C(C(=O)O)N2C(=O)[C@@H](NC(=O)[C@H](N)C3=CCC=CC3)[C@H]2SC1 [Cephradine monohydrate],0.03
15,COCCCN1CCC(NC(=O)c2cc(Cl)c(N)c3c2OCC3)CC1 [Prucalopride],-0.29
16,O=C(O[C@H]1CN2CCC1CC2)N1CCc2ccccc2[C@@H]1c1ccccc1 [Solifenacin succinate],-0.49
17,C[C@@H](O)[C@H]1C(=O)N2C(C(=O)O)=C(S[C@@H]3CN[C@H](C(=O)N(C)C)C3)[C@H](C)[C@H]12 [Meropenem Trihydrate],-0.19
18,N=C(N)NC(=O)c1nc(Cl)c(N)nc1N [Amiloride HCl dihydrate],1.39
19,Clc1ccc(C(Cn2ccnc2)OCc2c(Cl)cccc2Cl)c(Cl)c1 (stereo not given) [Isoconazole nitrate],-7.83
20,CC1=C[C@H]2C(=O)O[C@H]3C[C@@H](C/C=C(\C)C[C@@H](C)/C=C/C=C4\CO[C@H](/C1=N\O)[C@@]42O)O[C@@]1(CC[C@H](C)[C@@H](C)O1)C3.CC[C@H]1O[C@]2(CC[C@@H]1C)C[C@@H]1C[C@@H](C/C=C(\C)C[C@@H](C)/C=C/C=C3\CO[C@@H]4/C(=N\O)C(C)=C[C@@H](C(=O)O1)[C@]34O)O2 [Milbemycin Oxime],0.31

row,SMILES,z-score of prototroph abundance
1,O=C(NCCO[N+](=O)[O-])c1cccnc1 [Nicorandil],0.69
2,O=c1[nH]cnc2c1ncn2[C@@H]1O[C@H](CO)[C@@H](O)[C@H]1O [Isoprinosine],0.72
3,Cc1nc(C)c(Cl)c(O)c1Cl [Clopidol],0.11
4,CO/N=C(\C(=O)N[C@@H]1C(=O)N2C(C(=O)[O-])=C(C[N+]3(C)CCCC3)CS[C@H]12)c1csc(N)n1 [Cefepime Dihydrochloride Monohydrate],-0.67
5,CO[C@H]1C[C@@H]2CC[C@@H](C)[C@@](O)(O2)C(=O)C(=O)N2CCCC[C@H]2C(=O)O[C@H]([C@H](C)C[C@@H]2CC[C@@H](O)[C@H](OC)C2)CC(=O)[C@H](C)/C=C(\C)[C@@H](O)[C@@H](OC)C(=O)[C@H](C)C[C@H](C)/C=C/C=C/C=C/1C [Rapamycin (Sirolimus)],-18.4
6,CCN(CC)CCOc1ccc2c(c1)C(=O)c1cc(OCCN(CC)CC)ccc1-2 [Tilorone dihydrochloride],0.72
7,CCOC(=O)C1=C[C@@H](OC(CC)CC)[C@H](NC(C)=O)[C@@H](N)C1 [Oseltamivir Phosphate],1.28
8,C=CC1=C(C(=O)O)N2C(=O)[C@@H](NC(=O)/C(=N\OCC(=O)O)c3csc(N)n3)[C@H]2SC1 [Cefixime],0.71
9,CCn1cc(C(=O)O)c(=O)c2cc(F)c(N3CCNCC3)nc21 [Enoxacin Sesquihydrate],-0.92
10,C/C=C\c1ccc(O)c(OC)c1 [Isoeugenol],-0.36
11,CC[C@@]1(O)C(=O)OCc2c1cc1n(c2=O)Cc2cc3cc(O)ccc3nc2-1 [Hydroxy Camptothecine],1.27
12,CC1=Nc2ccc(Cl)cc2S(=O)(=O)N1 [Diazoxide],0.72
13,CO/N=C(\C(=O)N[C@@H]1C(=O)N2C(C(=O)O)=C(CSC(=O)c3ccco3)CS[C@H]12)c1csc(N)n1 [Ceftiofur HCl],-0.76
14,Cc1cccc(Nc2ccccc2C(=O)O)c1C [Mefenamic Acid],0.48
15,CCCCOc1cc(C(=O)NCCN(CC)CC)c2ccccc2n1 [Dibucaine HCl],0.15
16,CCCN1C[C@H](C)[C@@H](O)[C@](C)(O)[C@@H](CC)OC(=O)[C@H](C)[C@@H](O[C@H]2C[C@@](C)(OC)[C@@H](O)[C@H](C)O2)[C@H](C)[C@@H](O[C@@H]2O[C@H](C)C[C@H](N(C)C)[C@H]2O)[C@](C)(O)C[C@H]1C [Gamithromycin],-0.29
17,CC(=O)[O-].[K+] [Potassium acetate],0.52
18,COc1cc(Cc2cnc(N)nc2N)cc(OC)c1OC [Trimethoprim],0.19
19,C#C[C@]1(O)CC[C@H]2[C@@H]3CCC4=CCCC[C@@H]4[C@H]3CC[C@@]21C [Lynestrenol],0.17
20,O=C(O)CCC(=O)Nc1ccc(S(=O)(=O)Nc2nccs2)cc1 [Succinylsulfathiazole],0.73

# Reference: the supplement of paper PMC8975748
